# Results published in PubChem BioAssay.
# Activity calls are given as the source filed them. Rule as the data show it, unless noted: active = inhibition above about 80%; inactive = the rest.
# Experiments:
# [1] = UWB1.289 ovarian carcinoma cell growth inhibition, synergistic combos for chromothripsis tumors, BGB or cisplatin combos (AID 1671456); details: UWB1.289 ovarian carcinoma cells, stronger effect = higher value;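 also: cells exposed to compound for four days; 0% = vehicle DMSO and 100% = killing by high DMSO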
# [2] = LFS_MB_2R medulloblastoma cell growth inhibition, synergistic combos for chromothripsis tumors, cisplatin combos (AID 1671457); details: LFS_MB_2R medulloblastoma cells, stronger effect = higher value;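 also: cells exposed to compound for four days before readout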
# [3] = MDA-MB-436 breast carcinoma cell growth inhibition, synergistic combos for chromothripsis tumors, BGB or cisplatin combos (AID 1671458; call rule not given here;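 also: cells exposed for 96 hours; 0% = vehicle DMSO and 100% = killing by high DMSO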); details: MDA-MB-436 breast carcinoma growth inhibition, drug combinations, stronger effect = higher value
# [4] = UWB1.289_BRCA1 ovarian cancer growth, cell-based, BGB or cisplatin combinations (AID 1671459); details: UWB1.289 BRCA1 ovarian carcinoma, drug combinations, stronger effect = higher value
# [5] = human astrocyte viability loss, single and combined drugs, cytotoxicity control for chromothriptic childhood tumor combination screen, cell-based, BGB or cisplatin IC20 combos (AID 1671460); details: Human astrocytes, drug combinations, stronger effect = higher value;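 also: cells exposed to compounds for 96 hours before viability readout; 0% = vehicle and 100% = killing control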
# [6] = growth inhibition of BT084 medulloblastoma cells, cell-based, ICGC_MB145, cisplatin and BGB IC40 combos (AID 1671461); details: drug combinations, stronger effect = higher value;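 also: cells exposed to drugs for 96 hours; 0% = vehicle DMSO and 100% = high DMSO full killing control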
# [7] = growth inhibition of RCMB18 medulloblastoma cells, cell-based, cisplatin and BGB IC40 combos (AID 1671462); details: stronger effect = higher value;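 also: cells exposed to compound for four days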
# [8] = growth inhibition of CRL1545 osteosarcoma cells, cell-based, cisplatin and BGB IC20 combos (AID 1671464); details: stronger effect = higher value;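 also: cells exposed to compound for 96 hours before readout; 0% = vehicle DMSO and 100% = high DMSO killing control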
# F380Y = test: modulators of BK channel variants, profiling panel, selectivity assay, cell-based, U2OS BacMam, thallium flux, beta subunits (AID 1259406;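 active = thallium flux through the channel raised or lowered by more than 3 SD from vehicle-only wells, actives on both sides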;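 also: initial slope of Thallos dye fluorescence rise after thallium is added; log ratio against the mean of 0.3% DMSO vehicle wells on the same plate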); details: at 30 µM
# F380Y/beta1 = test: as above; details: at 30 µM
# [9] = measured here: combination with cisplatin, at 0.5 µM
smiles,measurement,setting,value
CCN1CCN(c2cc3c(cc2F)c(=O)c(C(=O)O)cn3C2CC2)CC1,inhibition,[1]; at 0.5 µM,-2.08% (inactive)
same,inhibition,"[1]; measured here: inhibition with BGB combination, at 0.05 µM",-31.5%
same,inhibition,"[1]; measured here: inhibition with cisplatin combination, at 0.05 µM",-8.73%
same,inhibition,[2]; at 0.5 µM,-19.4% (inactive)
same,inhibition,[2]; [9],-28.5%
same,inhibition,"[2]; measured here: combination with cisplatin, at 5 µM",-100%
same,inhibition,[3]; at 0.5 µM,-32.9% (inactive)
same,inhibition,"[3]; measured here: BGB combination, at 0.5 µM",-15.3%
same,inhibition,"[3]; measured here: BGB combination, at 5 µM",-31.3%
same,inhibition,"[3]; measured here: cisplatin combination, at 0.5 µM",-56.8%
same,inhibition,"[3]; measured here: cisplatin combination, at 5 µM",-40.4%
same,inhibition,"[4]; BGB combination, concentration series, at 5 µM",-7.62%
same,inhibition,[4]; at 0.5 µM,-4.92% (inactive)
same,inhibition,"[4]; cisplatin combination, concentration series, at 5 µM",-6.59%
same,inhibition,[5]; at 0.5 µM,-1.67% (inactive)
same,inhibition,"[5]; measured here: combo with BGB IC20, at 0.5 µM",-3.12%
same,inhibition,"[5]; measured here: combo with cisplatin IC20, at 0.5 µM",-14.1%
same,inhibition,[6]; at 0.5 µM,-38.8% (inactive)
same,inhibition,"[6]; cisplatin combination, at 0.5 µM",-21.3%
same,inhibition,"[6]; cisplatin combination, at 5 µM",-23.4%
same,inhibition,"[6]; measured here: BGB IC40 combination 0.05 uM, at 0.05 µM",-13.2%
same,inhibition,"[6]; single agent, at 5 µM",-37.9%
same,inhibition,[7]; at 0.5 µM,-17.8% (inactive)
same,inhibition,"[7]; cisplatin combo, at 5 µM",-22.9%
same,inhibition,"[7]; measured here: BGB IC40 combination, at 0.05 µM",-24.4%
same,inhibition,[7]; [9],-16%
same,inhibition,"[7]; single agent, at 5 µM",-19.4%
same,inhibition,[8]; at 0.5 µM,13.5% (inactive)
same,inhibition,"[8]; measured here: with BGB IC20 combination, at 0.5 µM",6.58%
same,inhibition,"[8]; measured here: with cisplatin IC20 combination, at 0.5 µM",15.1%
same,inhibition,"[8]; single agent, at 0.05 µM",-0.132%
same,inhibition,"[8]; single agent, at 5 µM",12.7%
same,log fold change Tl+ flux,F380Y,-0.0402 (inactive)
same,log fold change Tl+ flux,F380Y/beta1,0.00744 (inactive)
